Assay results from PubChem BioAssay AID652154 (Broad Institute, 2013).
The whole screen tested about 360,000 compounds, of which about 4,200 (1.2%) were called active. This excerpt belongs to a sample that is enriched for actives. A number with no mark means an inactive call.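 How the source made its calls: active means mean replicate inhibition at least 60% with every replicate also reaching 60%; inconclusive means only one of the two criteria is met; inactive means mean below 60% and not all replicates reaching 60%.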

Experiment: inhibitors of PAX8-driven TPO luciferase reporter, primary screen, RMG-I cells, single concentration (AID 652154);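 further: luciferase light reporting Pax8 driven TPO promoter activity; plate controls were median of neutral control wells for no effect and mitoxantrone controls for full effect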
Settings: SteadyGlo, 24 h, at 12.6 µM, active compounds read high
In the case of `CC(=O)c1ccc(S(=O)(=O)N2CCN(C(=O)/C=C/c3ccc4ccccc4n3)CC2)cc1`, the inhibition is reported as 79.4% (active).
`CC(=O)c1ccc(S(=O)(=O)N2CCC(Oc3ccc(-n4cnnn4)cc3)CC2)cc1` gave an inhibition of -37.6%.
With `CC(=O)c1ccc(S(=O)(=O)N2CCC3(CC2)OCCO3)cc1` the inhibition was -17.6%.
Compound `COc1ccc(S(=O)(=O)Nc2ccc3c(c2)C(=O)N([C@H](C)CO)C[C@H](C)[C@H](CN(C)S(=O)(=O)c2ccc(Cl)cc2)O3)cc1` has an inhibition of -6.19%.
Work on `CC(C)C#Cc1ccc2c(c1)O[C@@H](CN(C)Cc1ccncc1)[C@@H](C)CN([C@@H](C)CO)S2(=O)=O` yielded an inhibition of -12.5%.
Work on `COc1ccc(-c2ccc([C@@H]3[C@@H](CO)N4C(=O)CN(Cc5ccccc5)C[C@@H]34)cc2)cc1` yielded an inhibition of -17%.
In the case of `COc1ccc([Si](C)(C)[C@@H]2[C@@H](CCO)O[C@]3(C(=O)N(Cc4ccccc4)c4ccc(N5CCC5=O)cc43)[C@H]2C)cc1`, the inhibition is reported as 101% (active).
For `COc1ccc([Si](C)(C)[C@@H]2[C@@H](CCO)O[C@]3(C(=O)N(Cc4cccc(N5CCCCC5=O)c4)c4ccccc43)[C@H]2C)cc1`, the inhibition was 3.33%.
Compound `O=C(CC1CC1)N1[C@@H]2CN(S(=O)(=O)c3ccccc3F)c3ccccc3[C@@H]2[C@@H]1CO` has an inhibition of -3.48%.
With `O=C(C1=C[C@@H](c2ccccc2)C[C@@H](OCCCCO)O1)N1CCN(Cc2ccccc2)CC1` the inhibition was 2.95%.
With `COc1cc(C(=O)CCc2ccc3c(c2)OCO3)cc(OC)c1OC` the inhibition was -6.52%.
For `COc1cc(C2c3cc4c(cc3C(O)C3COC(=O)C23)OCO4)cc(OC)c1OC` (stereo not given), the inhibition was 77.3% (active).
For `COc1cc(C2CC(=O)Oc3cc(OC)c(OC)c(OC)c32)cc(OC)c1OC` (stereo not given), the inhibition was -2.9%.
`Cc1ccccc1S(=O)(=O)N1[C@@H]2CNC[C@H]1C2c1ccc(-c2cccnc2)cc1` (stereo not given in full) showed an inhibition of 19.3%.
Work on `CC(C)C(C)NC(=O)COc1nc2ccccc2nc1N(C)C1CCCCC1` (stereo not given) yielded an inhibition of 0.996%.
In the case of `CC(C)c1cc(C(=O)NC2CCCCCC2)c2ccccc2n1`, the inhibition is reported as -9.13%.
With `CN(c1ccc2nc3ccccc3c(=O)n2n1)C1CCCCC1` the inhibition was 86% (active).
For `C[C@@H]1CCCCO[C@@H](CN(C)Cc2ccncc2)[C@H](C)CN([C@H](C)CO)C(=O)c2cc(NC(=O)NC3CCCCC3)ccc2O1`, the inhibition was 8.64%.
Work on `O=C(c1ccccc1)N1C[C@@H]2[C@H](c3ccccc31)[C@@H](CO)N2Cc1cc(F)ccc1F` yielded an inhibition of 28%.
In the case of `COc1ccc(/C=C/C(=O)OCC(=O)NCc2cccs2)cc1OC`, the inhibition is reported as 72.7% (active).
`COc1ccc(NC(=O)N[C@H]2CC[C@H](CCn3cc(-c4ccccc4F)nn3)O[C@H]2CO)cc1` gave an inhibition of -4.51%.
In the case of `COc1ccc(S(=O)(=O)Nc2ccc3c(c2)C(=O)N([C@@H](C)CO)C[C@H](C)[C@H](CN(C)Cc2ccc(C(F)(F)F)cc2)OCCCC[C@@H](C)O3)cc1`, the inhibition is reported as 94.8% (active).
Compound `COc1ccccc1-c1ccc([C@H]2[C@H](CO)N(C(=O)C3CC3)C23CN(C(C)=O)C3)cc1` has an inhibition of 1.61%.
Compound `O=C1OCC2=C1C(c1ccc(Cl)cc1)c1cc3c(cc1O2)OCO3` (stereo not given) has an inhibition of 11%.
`C[C@@H]1CN([C@H](C)CO)C(=O)Cc2cc(NC(=O)Nc3ccccc3)ccc2O[C@H]1CN(C)Cc1ccc(Cl)c(Cl)c1` showed an inhibition of 8.31%.
In the case of `C[C@@H]1CN([C@@H](C)CO)S(=O)(=O)c2ccc(C3=CCCCC3)cc2O[C@@H]1CN(C)Cc1cccc(C(=O)O)c1`, the inhibition is reported as -22.5%.
Work on `CS/C(=C\C(=O)c1ccco1)Nc1ccccc1Cl` yielded an inhibition of 30.8%.
In the case of `Cc1ccc(S(=O)(=O)Nc2ccc3c(c2)CC(=O)N([C@H](C)CO)C[C@@H](C)[C@H](CN(C)Cc2ccc(C(F)(F)F)cc2)O3)cc1`, the inhibition is reported as 70.8% (active).
With `Cc1cc(C)n2nc(SCC(N)=O)nc2n1` the inhibition was -3.44%.
In the case of `CCOC(=O)Nc1ccc2c(c1)N(C(=O)CCCl)c1ccccc1[S@]2=O`, the inhibition is reported as 120% (active).
Compound `COc1cc2c(cc1OC)CN(C(=O)c1ccc(S(=O)(=O)N3CCCCCC3)cc1)CC2` has an inhibition of 11.3%.
For `O=C(C[C@@H]1C[C@@H]2c3cc(NC(=O)NC4CCCC4)ccc3O[C@@H]2[C@@H](CO)O1)NCc1ccccc1`, the inhibition was -4.64%.
`C[C@@H]1CN([C@H](C)CO)C(=O)Cc2cc(NC(=O)Nc3ccc4c(c3)OCO4)ccc2O[C@H]1CN(C)Cc1ccc(C(F)(F)F)cc1` gave an inhibition of 13.6%.
For `COc1ccccc1-n1cn[nH]c1=S`, the inhibition was 8.11%.
`CO[C@H]1O[C@H](CO)[C@@H](OC(=O)Nc2ccccc2)[C@H](OC(=O)Nc2ccc3c(c2)OCO3)[C@H]1OC(=O)Nc1ccc2c(c1)OCO2` gave an inhibition of 16.9%.
In the case of `O=C(C1CCC1)N1CCCCN2[C@H](C1)[C@@H](c1ccc(C#CC3CCCC3)cc1)[C@@H]2CO`, the inhibition is reported as 36.8%.
With `C[C@@H]1CCCCO[C@H](CN(C)C(=O)Nc2ccc(C(F)(F)F)cc2)[C@@H](C)CN([C@@H](C)CO)C(=O)c2cc(NS(=O)(=O)c3cccs3)ccc2O1` the inhibition was 80.1% (active).
Compound `CCS(=O)(=O)N1[C@H](C#N)[C@H](c2ccc(-c3cccc(F)c3)cc2)[C@@H]1CO` has an inhibition of -12.2%.
`CCCNC(=O)Nc1ccc2c(c1)OC[C@@H](C)N(CCC)C[C@H](C)[C@@H](OC)CN(C)C2=O` showed an inhibition of -2.35%.
Compound `C[C@@H]1CCCCO[C@@H](CN(C)S(=O)(=O)c2cn(C)cn2)[C@H](C)CN([C@H](C)CO)C(=O)c2cc(NS(=O)(=O)c3ccc(Cl)cc3)ccc2O1` has an inhibition of 4.97%.
For `COc1ccc2[nH]c(C(=O)Nc3ccccc3Cl)cc2c1`, the inhibition was -22.1%.
`C[C@H](CO)N1C[C@H](C)[C@H](CN(C)C)Oc2c(NS(=O)(=O)c3ccc(Cl)cc3)cccc2C1=O` showed an inhibition of -6.01%.
In the case of `O=C(c1ccncc1)N1C[C@@H]2[C@H](c3ccccc31)[C@H](CO)N2C(=O)c1ccncc1`, the inhibition is reported as -12.9%.
With `C[C@@H]1CCCCO[C@H](CN(C)Cc2ccc(Cl)c(Cl)c2)[C@@H](C)CN([C@@H](C)CO)C(=O)c2cc(NC(=O)Nc3ccccc3)ccc2O1` the inhibition was 93.9% (active).
Compound `O=C(c1cccnc1)N1CC[C@@H]2[C@@H](CO)Nc3ccc(-c4ccccc4)cc3[C@@H]21` has an inhibition of 1.4%.
